Sampled rows, rich in hits. Any-hit rate of the full collection: about 11%.
PNC inhibitor: High Content Assay for Compounds that inhibit the Assembly of the Perinucleolar Compartment. PC3M PTB-GFP, PNC prevalence imaging, 16 h; active compounds read low. activity change (PNC), negative = inhibition, % at 10 µM. 140,000 compounds, 3.1% hits. AID 2417, 2010;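 active means readout at or below -70, meaning at least 70% loss of cells showing the perinucleolar compartment, a nuclear body marking cancer cells; inconclusive means readout between -30 and a set limit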;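 further: plate controls were DMSO wells for no effect and camptothecin positive control wells for full effect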
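Compounds are pinned in duplicate onto adhered PC3M cells stably expressing GFP-tagged PTB and incubated 16 h at 37 C. Cells are then fixed, nuclei stained with Hoechst, and PNC-positive cells counted.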
HPGD block: qHTS Assay for Inhibitors of HPGD (15-Hydroxyprostaglandin Dehydrogenase) | Potency, µM, for inactives: at the highest dose activity change, negative = inhibition, hits mostly inhibitors | 150,000 compounds, 4.3% hits | AID 894, 2007 | purified HPGD, NADH fluorescence kinetic, PGE2 substrate; further: potency means the concentration at half of the fitted maximal effect
Target sequence (P15428 whole entry, looked up): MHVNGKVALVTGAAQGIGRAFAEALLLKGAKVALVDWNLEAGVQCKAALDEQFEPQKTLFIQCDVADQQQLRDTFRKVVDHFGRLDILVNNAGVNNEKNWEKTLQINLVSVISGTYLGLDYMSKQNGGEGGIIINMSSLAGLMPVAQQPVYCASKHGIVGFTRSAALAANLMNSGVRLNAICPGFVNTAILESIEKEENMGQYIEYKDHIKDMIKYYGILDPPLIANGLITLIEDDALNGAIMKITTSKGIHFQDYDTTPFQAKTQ
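20 nM HPGD preincubated 15 min at room temperature with compound in 50 mM Tris-HCl pH 8, 0.01% Tween 20. Started with 1 mM NAD+ and 30 uM prostaglandin E2; NADH fluorescence (360/450 nm) read 5 times over 30-s intervals, last minus first.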
ALDH1A1 inh: qHTS Assay for Inhibitors of Aldehyde Dehydrogenase 1 (ALDH1A1); Purified ALDH1A1, NADH fluorescence, propionaldehyde substrate; Potency, µM (series often up to 75.3 µM), without a hit: top-dose activity, negative = inhibition, usual class: inhibitors; AID 1030, 2008; Aldehyde dehydrogenase 1A1 (Homo sapiens), P00352; 220,000 compounds, 7.3% hits;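 further: potency means the concentration at half of the fitted maximal effect; plate controls were no enzyme wells and a reference inhibitor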
* = called active by the depositor; ? = inconclusive; . = not tested or not shown; [ ] = dose if it differs, or a comment. Unless noted, the call rests on the fitted dose curve; in most records, active means well fitted inhibition curve with a large enough effect (not every such curve was filed as active); inconclusive means small, poorly fitted or top-dose-only effect, or another doubt; inactive means no such curve, though single readings can be large or run the other way. Unless noted, on the % scale 0 is the no-effect control and ±100 the full control effect.

SMILES	PNC inhibitor	HPGD block	ALDH1A1 inh
CCc1nnc(NC(=O)CSc2nnc(-c3ccncc3)n2C)s1	-100.0*	-8.5%	0.7%
CCOC(=O)C1CCCCN1Cc1cccc(OC)c1OC (stereo not drawn)	-20.2	6.4%	?
COc1ccc(C(=O)c2ccc(OC)c(OC)c2)cc1	-10.5	-8.9%	?
O=C1N/C(=C/c2ccc(Br)s2)C(=O)N1c1ccccc1	.	.	-2.4%
COc1ccc(C(=S)NCS(=O)(=O)c2ccc(C)cc2)cc1	-23.5	25.1µM*	22.4µM*
Cc1cc(C(=O)CN2CCCC(C)C2)c(C)n1-c1ccc(F)cc1 (stereo not drawn)	?	?	0.7%
Cc1cc2c(=O)oc(-c3ccc(F)cc3)nc2s1	.	.	15.8µM*
N#Cc1cc([N+](=O)[O-])cnc1NCC(O)CO (stereo not drawn)	95.5	-10.4%	0.2%
C/C(Cn1nc([N+](=O)[O-])cc1C)=N\NC(=O)COc1ccc(Cl)cc1Cl	?	-13.3%	?
S=C(S)O[C@@H]1C[C@@H]2C[C@H]1[C@@H]1CCC[C@H]21	.	-26.1%	6.5%
Cc1ccc(S(=O)(=O)N(CC(=O)O)Cc2cccc(C)c2)cc1	.	3.8%	-2.9%
CN=c1scc(-c2ccccc2F)n1/N=C(\C)c1cccnc1	.	.	-6.9%
O=C(Nc1ccc(S(=O)(=O)NC2CCCCC2)cc1)c1ccco1	-100.0*	12.6µM*	0.2%
CNC(=O)CS(=O)(=O)CC(=O)Nc1cc(OC(C)C)c(Cl)cc1Cl	.	.	5.5%
CCc1cc(C(=O)N/N=C/c2c(C)[nH]c3ccccc23)cs1	25.1	-15.2%	?
C/C(=N\O)c1ncc(C(F)(F)F)cc1Cl	.	.	6.0%
C=CCn1c(C)cc(C2=NNC(=NC(C)(C)C)SC2)c1C	?	-17.6%	?
O=C(C1CCCN1C(=O)c1cccs1)N1CCc2ccccc21 (stereo not drawn)	-97.9*	-17.6%	?
Cc1onc(-c2c(F)cccc2Cl)c1C(=O)NC(=S)NC1CCSC1=O (stereo not drawn)	36.7	?	10µM*
CC(=O)c1cccc(NC(=O)C2C(c3ccccc3)C2(Cl)Cl)c1 (stereo not drawn)	.	.	-1.0%
CCCCCCc1cc2cc(S(=O)(=O)c3ccc(F)c(Cl)c3)c(=O)oc2cc1O	-17.4	?	?
COc1ccccc1CN1CC2(CCN(C(=O)c3cc(C(F)(F)F)cc(C(F)(F)F)c3)CC2)C1	.	-6.2%	16.7%
O=C(Cn1c(-c2ccccc2)c[n+]2ccsc12)c1ccc(Br)cc1	.	.	11.7%
Cc1cc(NC(=O)C(=O)NCCN2CCN(C(=O)c3cccs3)CC2)ccc1Br	-100.0*	-11.2%	5.7%
c1ccc(OCc2nn3c(-c4ccco4)nnc3s2)cc1	-28.4	-25.4%	-11.8%
SMILES	PNC inhibitor	HPGD block	ALDH1A1 inh
CCOC(=O)COc1c(Cl)cc(C2NC(=S)NC(c3ccccc3)=C2C(C)=O)cc1OC (stereo not drawn)	100.6	-4.3%	?
Cc1ccc(NC(=O)CC(NCC2CCCO2)C(=O)O)cc1C (stereo not drawn)	.	.	8.3%
CC1(OC(=O)c2ccc(Cl)nc2)C(=O)C=c2cc(-c3ccsc3)ncc2=C1OC(=O)C1CCCC1 (stereo not drawn)	.	-7.5%	7.3%[13.5 µM]
O=C(CSc1nnnn1-c1ccc(F)cc1)c1ccc(O)c(O)c1	.	.	22.4µM*
CCc1ccc(/C=C2/C(=O)N(c3ccccc3)C(=S)N2CC(=O)OC)s1	?	-16.6%	8.91µM*
CC(C)(C)NC(=O)C(c1ccc(I)cc1)N(CCN1CCOCC1)C(=O)CCCNC(=O)c1ccccc1 (stereo not drawn)	.	-5.0%	1.7%
COC(=O)c1ccccc1S(=O)(=O)N(Cc1cc2ccc(OC)cc2[nH]c1=O)CC1CCCO1 (stereo not drawn)	-97.9*	-6.9%	2.3%
Cc1cccc(-c2nc(CS(=O)CC(=O)N3CCCCC3)c(C)o2)c1 (stereo not drawn)	24.5	-6.5%	-0.4%
Oc1sc(C=Nc2ccc(F)cc2)c2ccccc12	?	-6.8%	?
COc1ccc2[nH]c3c(=O)n(CCCCC(=O)NCCC(C)C)c(=S)[nH]c3c2c1	.	.	-3.7%
CCOc1ccccc1NC(=S)NCCc1ccccc1	.	.	-9.5%
O=C(CNC(=O)c1ccco1)OCC(=O)c1ccc(Cl)cc1Cl	.	.	-14.9%
C=CCc1ccc(OCCCCNC(C)CC)c(OC)c1 (stereo not drawn)	-23.3	1.2%	?
CN(C)c1nc(C(=O)NN)nc(N(C)C)n1	-25.4	-6.4%	12.6µM*
CCC(=O)NC(=S)NNC(=O)COc1ccc(Br)cc1	.	.	23.8µM*
O=C(Nc1ccc(N2CCCC2)cc1)c1cccc(F)c1	8.3	-8.7%	-80.0%
COCC(=O)N1CCC2(CCN(Cc3ccccc3OC)CC2)CC1	.	0.6%	9.0%
CC(=O)Nc1ccc(Nc2nc(Cl)nc(Nc3ccc(NC(C)=O)cc3)n2)cc1	.	.	0.7%
COC(=O)CC1C2(C)CC34OC5(C)O[C@@]6(C7/C(=C(/OC)C(C)C)C(=O)OC(c8ccoc8)[C@@]7(C)C(OC(=O)C(C)C)C(OC)[C@]6(O5)[C@@]13C)C(OC)[C@]4(OC)C2OC(C)=O (stereo partly drawn)	.	-8.8%	3.3%
O=C(CSc1nnc(CNc2ccc(F)cc2)o1)c1ccccc1	.	.	-3.7%
CCn1nc(C)c(/C=N/NC(=O)c2ccc3c(c2)c(C)c(C)n3Cc2ccccc2)c1C	-14.5	-25.0%	?
COc1ccc(Nc2cnn(-c3nc4ccccc4s3)c(=O)c2Cl)cc1	37.9	-24.4%	8.91µM*
CCC1=C2CC[C@H]3C(=O)N(CC(=O)OC)C(=O)[C@H]3[C@H]2[C@@]2(C)C(=O)N(Cc3ccccc3)C(=O)N2C1=O	.	-1.6%	-0.6%
COc1cc(NC(=O)CN(C)Cc2ccc(OC(F)F)cc2)c(C)cc1[N+](=O)[O-]	?	.	-5.0%
CCC(=O)Oc1ccc2c(c1)CCC1C2CC[C@]2(C)C(OC(=O)CC)CCC12 (stereo partly drawn)	.	-7.0%	3.1%
SMILES	PNC inhibitor	HPGD block	ALDH1A1 inh
COc1ncnc2c1oc1nc(CC(C)C)c3c(c12)CCCC3	?	-7.4%	14.1µM*
COc1ccc(C)cc1NC(=O)CN1CCN(S(=O)(=O)c2ccc(C(C)C)cc2)CC1	?	-13.1%	5.01µM*
CN(CC(=O)NCc1ccncc1)S(=O)(=O)c1ccc2ccccc2c1	.	.	0.5%
COc1ccccc1C(=O)N/N=C/c1cnc2ccccc2n1	109.7	-19.4%	5.7%
CCc1cccc(C)c1NC(=O)C1CCCO1 (stereo not drawn)	?	-1.0%	13.4%
O=C(O)C1CCN(S(=O)(=O)c2ccc(Oc3ccccc3)cc2)CC1	-82.6*	-1.1%	22.1%
FC(F)(F)c1ccccc1-c1cncnc1NCc1cccnc1	.	.	7.7%
CN(C)c1ccc(/C=C2/C(=O)N(c3ccc([N+](=O)[O-])cc3)N=C2N2CCOCC2)cc1	36.9	-10.0%	1.26µM*
O=C(c1ccco1)N1CCN(C(c2ccccc2)c2nnnn2Cc2cccs2)CC1 (stereo not drawn)	-22.4	-3.8%	2.24µM*
CCC(=O)NC(=S)NNC(=O)c1ccc(OC)cc1	?	-28.6%	39.8µM*

Compound activity (PubChem)
